Source: PubChem
KCC2 mod – modulates chloride dependent transport by human KCC2; Q9H2X9; KCC2 cells, thallium flux FluoZin-2 fluorescence; B-score of Tl+ flux slope (higher = more flux/activation; lower = inhibition) at 10 µM; 2.2% of 190,000 active;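 active = thallium flux slope and its plate-corrected score both differing from the plate sample mean at a set confidence after two filtering rounds, in either direction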;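 also: slope of fluorescence scaled to starting intensity during 10 to 20 s after thallium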
Target sequence (Q9H2X9 whole entry, looked up): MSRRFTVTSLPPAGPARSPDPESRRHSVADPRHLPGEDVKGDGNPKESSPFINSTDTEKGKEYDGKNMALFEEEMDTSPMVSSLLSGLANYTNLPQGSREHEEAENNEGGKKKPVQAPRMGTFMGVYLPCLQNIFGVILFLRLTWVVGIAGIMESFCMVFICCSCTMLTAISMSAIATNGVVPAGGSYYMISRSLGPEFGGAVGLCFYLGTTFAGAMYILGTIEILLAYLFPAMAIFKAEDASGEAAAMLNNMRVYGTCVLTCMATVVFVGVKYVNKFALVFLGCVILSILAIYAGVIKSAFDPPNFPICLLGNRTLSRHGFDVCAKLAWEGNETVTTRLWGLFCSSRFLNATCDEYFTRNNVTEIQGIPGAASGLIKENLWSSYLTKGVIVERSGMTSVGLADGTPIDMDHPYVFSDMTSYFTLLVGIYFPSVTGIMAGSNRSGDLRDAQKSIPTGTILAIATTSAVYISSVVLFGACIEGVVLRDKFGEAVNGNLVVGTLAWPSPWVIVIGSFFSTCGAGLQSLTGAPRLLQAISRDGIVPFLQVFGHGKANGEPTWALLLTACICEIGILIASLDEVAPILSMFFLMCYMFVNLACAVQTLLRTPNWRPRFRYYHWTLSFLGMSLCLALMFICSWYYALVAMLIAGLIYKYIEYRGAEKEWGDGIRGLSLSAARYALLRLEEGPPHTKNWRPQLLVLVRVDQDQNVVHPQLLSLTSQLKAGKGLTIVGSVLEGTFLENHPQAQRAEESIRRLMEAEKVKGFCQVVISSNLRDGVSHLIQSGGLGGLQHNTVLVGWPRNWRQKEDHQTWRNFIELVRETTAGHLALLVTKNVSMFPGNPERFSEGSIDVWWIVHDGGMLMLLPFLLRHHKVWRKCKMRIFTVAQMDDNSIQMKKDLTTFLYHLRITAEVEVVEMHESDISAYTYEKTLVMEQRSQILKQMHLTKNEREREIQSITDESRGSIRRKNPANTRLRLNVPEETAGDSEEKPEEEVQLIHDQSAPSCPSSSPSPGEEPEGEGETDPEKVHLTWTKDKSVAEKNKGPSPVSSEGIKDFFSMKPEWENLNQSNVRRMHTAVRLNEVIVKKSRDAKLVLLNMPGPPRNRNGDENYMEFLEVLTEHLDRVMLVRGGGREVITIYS
Arbovirus anti – blocks arbovirus infection; AID 1251; arbovirus infection cell-based antiviral screen; inhibition, % at 10 µM; 0.37% of 200,000 active; in the data active = inhibition above about 30%
HSV augment – increases HSV replication in cells | HSV replication augmentation in cells, fold increase | maximum fold increase | 0.005% of 220,000 active; in the data active = maximum fold increase above about 1.5; inconclusive = no clear call, values can overlap the other calls; tested in PC3 cells
ROMK mod – modulators of human ROMK potassium channel | Tet-inducible ROMK, thallium flux fluorescence; actives lie on both sides | 2% of 130,000 active | B-score at 10 µM | AID 1918;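 active = signal ratio slope over the read window, or its plate-corrected B-score, at least 3 SD from the plate mean, either direction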;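 also: B-score of the F/F0 ratio slope over 7 to 12 s after thallium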
Measles CPE – protection of cells from measles virus. Measles virus-infected cells, CPE protection, absorbance. protection (pct of control), % at 4 µM. 1.5% of 140,000 active. AID 841; in the data active = protection mostly above about 24%, no sharp cut-off; inactive = mostly below about 26%
ROMK retest – confirmation of human ROMK potassium channel modulators | shares compounds with ROMK mod | ROMK thallium flux, fluorescence ratio; hits give low values | normalized thallium flux (F/F0 slope) at 10 µM | 54% of 3,000 active | AID 1917;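 active = Flux at 10 µM at least 3 SD below or above vehicle control mean in one or both replicates; inconclusive = no clear call, values can overlap the other calls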
A number is an active result; . = inactive; ? = inconclusive; / = not tested or not shown. Sampled rows, rich in hits. Any-hit rate of the full collection: about 4%.

SMILES	KCC2 mod	Arbovirus anti	HSV augment	ROMK mod	Measles CPE	ROMK retest
COC(=O)c1ccc(Oc2cc(C)nc(-n3nc(C)cc3C)n2)cc1	.	.	.	4.9	.	.
Cc1cc(C(=O)CN2C(=O)NC3(CCCc4ccccc43)C2=O)c(C)n1Cc1ccccc1 (stereo unspecified)	.	.	?	2	.	.
Cn1c(=O)c2c(ncn2CC(=O)N/N=C/c2c[nH]c3ccccc23)n(C)c1=O	.	/	.	/	/	/
O=C(Nc1cnc2ccccc2c1)c1cccc(-n2cnnn2)c1	.	.	.	/	.	0.06
COc1ccc(C(C[N+](=O)[O-])c2c(-c3ccccc3)cc3ccccn23)cc1 (stereo unspecified)	.	.	/	-3.66	.	.
Cc1cc(C)c2cc(CN(CCCN(C)C)C(=S)NCc3ccccc3)c(=O)[nH]c2c1	.	.	.	-3.7	/	0.054
Oc1ccc(Br)cc1C=Nc1cccn2cc(-c3ccccc3)nc12	.	.	.	-11	/	?
CC(C)(C)C1CC=C2C(C#N)=C(N)C(C#N)(C#N)C(c3cccs3)C2C1 (stereo unspecified)	.	/	.	-3	/	0.055
COc1cccc(CC(=O)N2CCN(c3ccccc3[N+](=O)[O-])CC2)c1	.	.	.	.	/	/
Cc1oc2cc(O)ccc2c(=O)c1-c1nncn1-c1ccccc1	.	.	.	-4.6	/	0.049
O=C(Nc1ccc[n+](CC(=O)c2cccc3ccccc23)c1)c1ccccc1	.	.	.	-2.79	.	0.0558
CC(C)C[C@@H](CSc1ccc(Br)cc1)N1CCN(C)CCC1=O	.	/	.	/	/	.
CC(C)CNC(=O)c1nc(-c2ccccc2)n(-c2ccccc2)n1	.	.	.	/	.	.
COc1ccccc1-n1c(=O)c(C#N)c(-c2ccc([N+](=O)[O-])cc2)c2cc(C(=O)c3ccccc3O)cnc21	.	/	.	/	/	/
C=CCCC(=O)Nc1ccc(Br)cn1	/	.	.	2.5	/	.
CCCN1CCN(C(=O)Nc2ccc(C(=O)OCC)cc2)CC1	.	.	.	/	.	/
COc1ccc2oc(=O)c(-c3nc(C)cs3)cc2c1	.	.	.	-5.1	.	.
Cn1cccc1/C=C1\SC(=Nc2cccc(O)c2)NC1=O	.	/	.	-2.27	/	.
COC(=O)c1cc2c(C)c(C)c3ccccn3c-2c1C(=O)OC	.	.	.	.	.	/
CCN(CC)CCn1c2ccccc2c2cnc(N)c(C#N)c21	.	.	.	/	.	/
COc1ccc(-c2nn(C)c(=O)c3ccccc23)cc1CNS(C)(=O)=O	.	.	.	.	.	/
CCCCCCCCCn1c2c(c(=N)c3c1CCC3)CCCC2	.	.	.	-3.38	/	0.0383
CCC1=C(OC(=O)N(CC)CC)N2C(=O)OC(=NCC3CC3)[C@]2(Cc2ccccc2)[C@H]2C1=CC[C@H]1C(=O)NC(=O)[C@H]12	.	/	.	/	/	/
Cc1cc(C(=O)c2ccc(C(C)(C)C)cc2)c(NC(=O)CCl)s1	.	.	.	.	.	/
O=C(Nc1ccccc1Cl)c1csc(-c2cccnc2)n1	.	/	.	5.2	/	0.1
SMILES	KCC2 mod	Arbovirus anti	HSV augment	ROMK mod	Measles CPE	ROMK retest
NNC(=O)CSc1cccc2cccnc12	.	.	.	.	.	/
CCC(C)(C)c1ccc(OCCCC[n+]2cccc(C)c2C)c(C(C)(C)CC)c1	/	/	.	/	/	0.037
CC(C)(C)C(=O)Nc1cccc(-c2cc(-c3c(Cl)cccc3Cl)no2)c1	.	/	.	/	/	/
Cc1cc(C(=O)CCl)c(C)n1-c1cccc(S(=O)(=O)N2CCOCC2)c1	.	.	.	.	/	/
COc1ccc(NC(C)=O)c(C)c1	.	.	.	.	/	/
CCCCCCCn1c(=N)n(CC(O)c2ccco2)c2ccccc21 (stereo unspecified)	.	.	.	-4.29	/	0.0609
COC(=O)c1ccc(/C=C(\C#N)C(=O)NC(C)c2ccccc2)cc1 (stereo unspecified)	.	.	.	/	.	0.049
CC(C)C(=O)N1CCC(c2nc(-c3ccc(S(=O)(=O)N4CCN(C)CC4)cc3)no2)CC1	.	.	.	.	/	.
CC(C)(C)C1CCC(=NNC(=O)CN(c2ccccc2)S(C)(=O)=O)CC1 (stereo unspecified)	.	.	.	/	.	/
CCOc1ccc(S(=O)(=O)Nc2ccccc2C(=O)NCc2ccco2)cc1	.	.	.	/	.	/
COc1ccc(C2=NN(c3ccccc3)C(c3cn(CCC(=O)O)nc3-c3ccccc3)C2)cc1 (stereo unspecified)	.	.	.	.	/	/
O=C(O)c1cccc(CN2C(=O)S/C(=C/c3cccc([N+](=O)[O-])c3)C2=O)c1	.	/	.	-12	/	0.03
